Hits are enriched below; roughly 3.4% of the tested compounds scored in any of these assays.
PAFAH1B3 inh – PAFAH1B3 enzyme inhibitors, primary screen, biochemical, fluorescence polarization, human | inhibition, % at 3.39 µM | actives 0.28% (n = 340,000) | recombinant PAFAH1B3, FP-rhodamine probe | Platelet-activating factor acetylhydrolase IB subunit alpha1 (Homo sapiens), Q15102;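 active means inhibition above the screen-wide average of all tested compounds plus 3 SD, cut at about 25% in these data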
pPAFAH FP inh – pPAFAH enzyme inhibitors, primary screen, biochemical, fluorescence polarization, human; Platelet-activating factor acetylhydrolase (Homo sapiens), Q13093; recombinant pPAFAH, FP-rhodamine probe fluorescence polarization; inhibition, % at 3.39 µM; actives 1.5% (n = 330,000); AID 463082, 2010;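 active means inhibition above the mean inhibition across the screen plus 3 SD, cut at about 25% in these data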;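 further: inhibitors block binding of the rhodamine activity-based probe so polarization drops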
PP5 inh – PP5 phosphatase inhibitors, primary screen, biochemical, fluorescence; actives 0.18% (n = 320,000); Serine/threonine-protein phosphatase 5 (Homo sapiens), P53041; inhibition, % at 6.7 µM; purified PP5c, OMFP substrate fluorescence;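 active means inhibition above the campaign's mean inhibition across all tested compounds plus 3 SD, cut at about 9.5% in these data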
PP1 counter – PP1-alpha phosphatase inhibitors, primary screen, counter-screen for PP5 inhibitor project, biochemical, fluorescence, OMFP substrate, single point; Serine/threonine-protein phosphatase PP1-alpha catalytic subunit (Homo sapiens), P62136; purified PP1alpha; inhibition, % at 6.7 µM; actives 0.9% (n = 320,000); AID 2235, 2010;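 active means inhibition above the mean inhibition of all tested compounds plus 3 SD, computed separately for each screening campaign, cut at about 15% in these data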
Target sequence (P62136 whole entry, looked up): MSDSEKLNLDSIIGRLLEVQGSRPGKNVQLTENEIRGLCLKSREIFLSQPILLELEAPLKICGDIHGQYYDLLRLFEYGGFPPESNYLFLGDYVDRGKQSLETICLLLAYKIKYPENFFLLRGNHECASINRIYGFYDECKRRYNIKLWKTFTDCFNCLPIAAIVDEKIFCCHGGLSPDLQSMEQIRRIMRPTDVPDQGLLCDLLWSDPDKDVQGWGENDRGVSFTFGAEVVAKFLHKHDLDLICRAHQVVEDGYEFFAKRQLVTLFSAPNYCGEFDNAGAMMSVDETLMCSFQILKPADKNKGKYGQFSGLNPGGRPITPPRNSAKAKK
PAFAH2 inh – PAFAH2 enzyme inhibitors, primary screen, biochemical, fluorescence polarization, human | Platelet-activating factor acetylhydrolase 2, cytoplasmic (Homo sapiens), Q99487 | recombinant PAFAH2, FP-rhodamine activity probe | inhibition, % at 3.39 µM | actives 0.99% (n = 340,000) | AID 492956, 2010;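 active means inhibition above the mean over all tested compounds plus 3 SD, cut at about 30% in these data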;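 further: inhibitors block probe labeling of enzyme so polarization drops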
PAFAH1B2 inh – PAFAH1B2 enzyme inhibitors, primary screen, biochemical, fluorescence polarization, human; actives 1.2% (n = 340,000); recombinant PAFAH1B2, FP-rhodamine activity probe; inhibition, % at 3.39 µM;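 active means inhibition above the mean of all tested compounds plus 3 SD, cut at about 24% in these data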
Target sequence (P68402 whole entry, looked up): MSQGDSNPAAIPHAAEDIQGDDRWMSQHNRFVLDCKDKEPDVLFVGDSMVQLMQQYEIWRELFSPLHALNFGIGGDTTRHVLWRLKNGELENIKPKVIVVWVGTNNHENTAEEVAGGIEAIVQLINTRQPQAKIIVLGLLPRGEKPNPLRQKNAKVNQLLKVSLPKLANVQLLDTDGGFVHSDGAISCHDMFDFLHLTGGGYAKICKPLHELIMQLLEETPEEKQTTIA
PAFAH2 FP conf – PAFAH2 enzyme inhibitors, confirmation, biochemical, fluorescence polarization, human; shares compounds with PAFAH2 inh; recombinant PAFAH2, FP-rhodamine activity probe; inhibition, % at 3.39 µM; actives 65% (n = 2,300); AID 493030, 2011;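 active means mean inhibition over three repeats above a set limit taken from the earlier primary screen, cut at about 30% in these data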;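 further: inhibitor blocks binding of rhodamine activity probe so polarization falls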
Large screens that a line does not name were inactive (follow-up assays come after a bar, where shown).

C=CCn1c(C)cc(C(=O)COC(=O)/C=C/c2c(C)nn(C3CCS(=O)(=O)C3)c2Cl)c1C (stereo unspecified)	PAFAH2 inh 53 | PAFAH2 FP conf 43
CN(CCC#N)S(=O)(=O)c1cc2c3c(c1)CCN3C(=O)CC2	none
Cc1cc(C(=O)NCc2ccco2)c2ccccc2n1	none
Cc1ccc(NC(=O)COC(=O)CCc2c[nH]c(=O)[nH]2)cc1	none
O=C(/C=C/c1ccccc1[N+](=O)[O-])N1CCN(C(=O)c2ccco2)CC1	none
O=C(COC(=O)c1ccc(OC(F)F)cc1)NCCC1=CCCCC1	PAFAH2 inh 41 | PAFAH2 FP conf inactive
O=C(Nc1ccccc1)/C(=C/c1ccc(O)cc1)NC(=O)c1ccco1	none
O=C(COC(=O)c1ccc2c(c1)OCCO2)Nc1ccc(F)cc1	PAFAH2 inh 81.1 (no result: pPAFAH FP inh, PP5 inh, PP1 counter) | PAFAH2 FP conf 82.3
CN(C)S(=O)(=O)c1ccc(Cl)c(NC(=O)COC(=O)/C=C/c2ccco2)c1	PAFAH2 inh 46 | PAFAH2 FP conf 47
O=S(=O)(CCN1C=CC(C(F)(F)F)=NCC1)c1ccc(Cl)cc1Cl	none
O=C(COC(=O)c1n[nH]c2ccccc12)Nc1ccccc1F	PAFAH2 inh 44 (no result: PP5 inh, PP1 counter) | PAFAH2 FP conf 43
O=c1[nH]nc(Br)c(=O)n1C(c1ccccc1)c1ccccc1	none (no result: pPAFAH FP inh, PP5 inh, PP1 counter)
O=C(COC(=O)c1ccccc1F)NC1CC1	PAFAH2 inh 30.5 | PAFAH2 FP conf inactive
Cc1ccc(NC(=O)COC(=O)/C=C/c2ccc(Br)o2)cc1S(=O)(=O)N(C)C	PAFAH2 inh 64 | PAFAH2 FP conf 59
Cc1ccc(C(=O)OCC(=O)c2ccc[nH]2)s1	PAFAH2 inh 35 | PAFAH2 FP conf 31
CCC(CCC(=O)Nc1cccc([N+](=O)[O-])c1)C(=O)O (stereo unspecified)	none
Cc1ccc(CNC(=O)COC(=O)CN2C(=O)C3CC=CCC3C2=O)cc1 (stereo unspecified)	PAFAH2 inh 37 (no result: PP5 inh, PP1 counter) | PAFAH2 FP conf inactive
O=C(O)/C=C/c1ccc(S(=O)(=O)NCc2ccco2)cc1	none
CN(C(=O)c1ccccc1C(=O)OCC(=O)Nc1ccccc1)c1ccccc1	PAFAH2 inh 78 | PAFAH2 FP conf 77
CN(CC(=O)Nc1ccccc1Cl)C(=O)CCc1nc2ccccc2c(=O)[nH]1	none
O=C(OCc1nc2ccccc2s1)c1cccc(S(=O)(=O)N2CCOCC2)c1	PAFAH2 inh 45 | PAFAH2 FP conf inactive
Cc1ccc(N/N=C(\C#N)C(=O)c2ccsc2)cc1	none
O=C(COC(=O)CC(NC(=O)c1ccccc1Cl)c1ccccc1)Nc1cccc(F)c1 (stereo unspecified)	PAFAH2 inh 82 | PAFAH2 FP conf 76
CN(Cc1ccc(F)cc1)S(=O)(=O)c1nnc(NC(=O)c2ccccc2Br)s1	none
CN(CC(=O)Nc1ccc(OC(F)(F)F)cc1)C(=O)/C=C/c1cc2c(cc1[N+](=O)[O-])OCO2	none
CN(C)c1nc2c(c(N)nn2-c2ccc(Cl)cc2)c(=O)o1	PAFAH2 inh 47 | PAFAH2 FP conf 41
CCN(CC)CCCN(Cc1cc2cc3c(cc2[nH]c1=O)OCO3)C(=S)NCCCOC	none
O=C(c1ccccc1F)n1c2c(c3ccccc31)CCCC2	none
CC1CCCC(NC(=O)COC(=O)c2cccs2)C1C (stereo unspecified)	PAFAH2 inh 81 | PAFAH2 FP conf 85
O=C(COC(=O)c1c[nH]c(=O)[nH]c1=O)Nc1cccc([N+](=O)[O-])c1	PAFAH2 inh 31 | PAFAH2 FP conf inactive
Cc1ccc(C(=O)OCC(=O)Nc2ccc(Cl)cn2)s1	PAFAH2 inh 71.4 | PAFAH2 FP conf 62.6
O=C(Cc1ccc(Br)cc1)OCC(=O)N1CCOCC1	none (no result: PP5 inh, PP1 counter)
COc1ccc(CCNC(=O)COC(=O)c2ccccn2)cc1	none (no result: PP5 inh, PP1 counter)
CCOc1ccc(C(=O)NCC(=O)OCC(=O)NC2CCCC2)cc1	PAFAH2 inh 36 | PAFAH2 FP conf inactive
Cc1ccc([N+](=O)[O-])cc1N=Nc1c(-c2ccc([N+](=O)[O-])cc2)[nH]n(C(N)=S)c1=O	none (no result: pPAFAH FP inh, PP5 inh, PP1 counter)
NS(=O)(=O)c1ccc(CNS(=O)(=O)c2ccc3c(c2)OCCO3)cc1	none
Cc1cc(C(=O)O)ccc1-c1ccc(/C=C2\NC(=O)N(Cc3ccccc3Cl)C2=O)o1	PAFAH2 inh 33 | PAFAH2 FP conf inactive
Cc1ccc(C)n1-c1sccc1C(=O)O	PAFAH2 inh 46 (no result: pPAFAH FP inh, PP5 inh, PP1 counter) | PAFAH2 FP conf inactive
COc1cccc(NC(=O)CN(C)C(=O)Cc2c(C)nc3ccccc3c2C)c1	none
CC(=O)Nc1ccc(C(=O)OCC(=O)NC(=O)NC(C)(C)C)cc1	PAFAH2 inh 41 | PAFAH2 FP conf 31
O=C(CCC1CCCN(C(=O)Cc2cccc(F)c2)C1)N1CCN(c2ccccn2)CC1 (stereo unspecified)	none
O=[N+]([O-])c1ccc(OS(=O)(=O)Cc2ccccc2)cc1	none
O=C(COC(=O)c1cccs1)NC1CCCCC1	PAFAH2 inh 76 | PAFAH2 FP conf 85
COc1cccc(C(=O)OCC(=O)NCCC2=CCCCC2)c1	PAFAH2 inh 37.6 (no result: PP5 inh, PP1 counter) | PAFAH2 FP conf inactive
CCCCNC(=O)COC(=O)c1ccccc1F	PAFAH2 inh 46.2 | PAFAH2 FP conf 39.6
COc1ccc(NS(=O)(=O)c2cc(NC(=O)C(CC(C)C)NC(N)=O)ccc2N2CCOCC2)cc1 (stereo unspecified)	none (no result: pPAFAH FP inh, PP5 inh, PP1 counter)
CCn1c(C)nc2cc(NC(=O)Nc3cccc(C(C)=O)c3)ccc21	none
O=C(COC(=O)c1ccc(F)cc1F)Nc1ccc(Cl)cn1	PAFAH2 inh 38.6 | PAFAH2 FP conf 31.1
CCCc1cc(=O)oc2cc(OC(C)C(=O)NCC3CCC(C(=O)O)CC3)c(Cl)cc12 (stereo unspecified)	none
CC(C)NC(=O)COC(=O)c1ccc(NS(=O)(=O)c2ccc3c(c2)OCCO3)cc1	PAFAH2 inh 51.3 | PAFAH2 FP conf 43.0
